From the supplement of paper PMC11732987, “Enantioselective OTUD7B fragment discovery through chemoproteomics screening and high-throughput optimisation” (Communications Chemistry, 2025)

How the values were obtained:
Test in all cases: log2 ratio of Biotin-Ahx-Ub-VS probe labelling (fragment/DMSO); higher = less target engagement (more negative = stronger competition), active = hit call of the paper (q ≤ 0.05, log2 ratio ≤ -1)
Details in all cases: compound concentration: 200 uM; treatment time: 3 h
USP19 = biological target: T1, USP19 (UniProt O94966)
T1 sequence (whole entry): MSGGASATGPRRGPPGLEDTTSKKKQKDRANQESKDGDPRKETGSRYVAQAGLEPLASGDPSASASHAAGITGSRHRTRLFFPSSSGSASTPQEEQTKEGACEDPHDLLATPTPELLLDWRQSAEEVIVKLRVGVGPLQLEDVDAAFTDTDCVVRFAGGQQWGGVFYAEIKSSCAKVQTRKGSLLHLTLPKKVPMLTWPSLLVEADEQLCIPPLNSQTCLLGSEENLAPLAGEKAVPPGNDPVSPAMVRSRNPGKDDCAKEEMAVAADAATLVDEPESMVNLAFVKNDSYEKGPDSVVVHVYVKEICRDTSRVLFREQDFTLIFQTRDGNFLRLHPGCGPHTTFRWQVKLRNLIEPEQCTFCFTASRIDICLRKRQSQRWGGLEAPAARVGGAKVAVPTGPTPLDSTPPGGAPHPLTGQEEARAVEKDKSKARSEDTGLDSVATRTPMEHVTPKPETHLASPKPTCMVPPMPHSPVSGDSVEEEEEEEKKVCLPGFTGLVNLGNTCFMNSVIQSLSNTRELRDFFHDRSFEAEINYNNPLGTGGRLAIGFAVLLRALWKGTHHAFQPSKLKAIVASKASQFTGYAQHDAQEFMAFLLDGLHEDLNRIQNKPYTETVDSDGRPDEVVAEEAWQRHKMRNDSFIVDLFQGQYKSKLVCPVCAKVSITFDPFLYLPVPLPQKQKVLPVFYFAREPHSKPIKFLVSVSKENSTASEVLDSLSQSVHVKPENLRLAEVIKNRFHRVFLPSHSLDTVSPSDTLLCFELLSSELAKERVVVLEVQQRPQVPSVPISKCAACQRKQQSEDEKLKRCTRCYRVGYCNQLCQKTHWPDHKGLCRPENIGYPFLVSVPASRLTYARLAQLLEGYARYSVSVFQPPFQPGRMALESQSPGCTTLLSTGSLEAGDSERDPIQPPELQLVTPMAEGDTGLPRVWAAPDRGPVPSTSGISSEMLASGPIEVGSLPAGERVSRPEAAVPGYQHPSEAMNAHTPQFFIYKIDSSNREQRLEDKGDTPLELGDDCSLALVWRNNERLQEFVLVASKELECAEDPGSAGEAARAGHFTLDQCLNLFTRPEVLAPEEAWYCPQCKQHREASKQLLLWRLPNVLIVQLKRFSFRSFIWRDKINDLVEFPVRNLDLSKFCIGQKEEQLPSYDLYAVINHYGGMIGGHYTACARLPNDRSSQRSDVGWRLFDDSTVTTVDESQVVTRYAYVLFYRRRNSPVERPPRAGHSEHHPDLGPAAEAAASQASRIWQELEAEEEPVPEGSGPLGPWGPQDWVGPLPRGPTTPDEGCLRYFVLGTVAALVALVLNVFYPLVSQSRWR
Outline: (§1)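 Each value is an average log2 ratio of fragment to vehicle, tested by unpaired t-test. The underlying Spectronaut label-free quantities were global-median-normalised, and only proteins with ≥2 unique peptides were included. Triplicate HEK293T lysate samples (495 µg) were exposed to fragment at 200 µM or vehicle for 3 h, then to Biotin-Ahx-Ub-VS at 0.5 µM final for 1 h, before NeutrAvidin enrichment of labelled DUBs, LysC and trypsin digestion, and diaPASEF LC-MS/MS.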

USP22 = biological target: T2, USP22 (UniProt Q9UPT9)
T2 sequence (whole entry): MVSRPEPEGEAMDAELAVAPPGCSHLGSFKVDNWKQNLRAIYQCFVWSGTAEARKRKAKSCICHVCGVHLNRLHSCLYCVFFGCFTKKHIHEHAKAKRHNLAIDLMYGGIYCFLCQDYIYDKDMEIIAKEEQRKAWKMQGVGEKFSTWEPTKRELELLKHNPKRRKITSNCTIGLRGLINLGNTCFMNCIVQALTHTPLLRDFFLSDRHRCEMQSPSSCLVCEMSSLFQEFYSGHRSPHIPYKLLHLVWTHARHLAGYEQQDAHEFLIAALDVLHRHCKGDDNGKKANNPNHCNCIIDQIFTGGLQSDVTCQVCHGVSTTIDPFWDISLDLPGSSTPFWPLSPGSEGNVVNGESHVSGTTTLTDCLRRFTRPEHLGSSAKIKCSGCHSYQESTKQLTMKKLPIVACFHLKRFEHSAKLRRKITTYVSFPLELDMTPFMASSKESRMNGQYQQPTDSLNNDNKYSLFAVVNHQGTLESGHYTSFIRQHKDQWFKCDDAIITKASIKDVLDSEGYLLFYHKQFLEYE
Outline: as §1

USP24 = USP24 (UniProt Q9UPU5)
Outline: as §1

USP25 = biological target: T3, USP25 (UniProt Q9UHP3)
T3 sequence (whole entry): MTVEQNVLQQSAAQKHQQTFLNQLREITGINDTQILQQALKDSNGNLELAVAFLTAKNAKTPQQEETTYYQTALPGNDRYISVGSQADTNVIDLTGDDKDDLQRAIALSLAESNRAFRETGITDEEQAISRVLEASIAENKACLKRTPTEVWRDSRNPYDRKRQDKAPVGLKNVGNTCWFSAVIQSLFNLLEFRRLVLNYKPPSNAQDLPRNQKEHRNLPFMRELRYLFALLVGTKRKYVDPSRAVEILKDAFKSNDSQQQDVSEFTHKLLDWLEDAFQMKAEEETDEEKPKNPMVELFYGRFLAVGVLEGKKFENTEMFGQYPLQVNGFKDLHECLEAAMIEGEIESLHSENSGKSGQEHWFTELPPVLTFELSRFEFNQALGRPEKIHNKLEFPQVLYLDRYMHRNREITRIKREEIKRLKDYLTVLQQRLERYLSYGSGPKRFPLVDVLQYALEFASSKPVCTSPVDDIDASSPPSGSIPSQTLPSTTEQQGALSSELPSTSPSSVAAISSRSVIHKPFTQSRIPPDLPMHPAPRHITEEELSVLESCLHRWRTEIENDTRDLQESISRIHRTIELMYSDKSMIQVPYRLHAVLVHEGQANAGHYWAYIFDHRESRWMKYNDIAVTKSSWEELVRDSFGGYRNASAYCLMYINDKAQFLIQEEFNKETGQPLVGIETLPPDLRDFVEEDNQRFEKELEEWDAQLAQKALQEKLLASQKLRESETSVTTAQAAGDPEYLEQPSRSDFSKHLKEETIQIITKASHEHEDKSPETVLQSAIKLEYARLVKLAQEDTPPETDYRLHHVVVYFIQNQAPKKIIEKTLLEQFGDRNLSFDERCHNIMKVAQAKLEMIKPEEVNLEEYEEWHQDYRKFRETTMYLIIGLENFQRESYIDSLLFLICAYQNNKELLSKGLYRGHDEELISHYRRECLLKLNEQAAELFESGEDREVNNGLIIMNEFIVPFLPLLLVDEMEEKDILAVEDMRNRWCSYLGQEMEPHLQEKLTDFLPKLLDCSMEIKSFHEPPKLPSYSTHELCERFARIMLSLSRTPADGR
Outline: as §1

USP28 = biological target: T4, USP28 (UniProt Q96RU2)
T4 sequence (whole entry): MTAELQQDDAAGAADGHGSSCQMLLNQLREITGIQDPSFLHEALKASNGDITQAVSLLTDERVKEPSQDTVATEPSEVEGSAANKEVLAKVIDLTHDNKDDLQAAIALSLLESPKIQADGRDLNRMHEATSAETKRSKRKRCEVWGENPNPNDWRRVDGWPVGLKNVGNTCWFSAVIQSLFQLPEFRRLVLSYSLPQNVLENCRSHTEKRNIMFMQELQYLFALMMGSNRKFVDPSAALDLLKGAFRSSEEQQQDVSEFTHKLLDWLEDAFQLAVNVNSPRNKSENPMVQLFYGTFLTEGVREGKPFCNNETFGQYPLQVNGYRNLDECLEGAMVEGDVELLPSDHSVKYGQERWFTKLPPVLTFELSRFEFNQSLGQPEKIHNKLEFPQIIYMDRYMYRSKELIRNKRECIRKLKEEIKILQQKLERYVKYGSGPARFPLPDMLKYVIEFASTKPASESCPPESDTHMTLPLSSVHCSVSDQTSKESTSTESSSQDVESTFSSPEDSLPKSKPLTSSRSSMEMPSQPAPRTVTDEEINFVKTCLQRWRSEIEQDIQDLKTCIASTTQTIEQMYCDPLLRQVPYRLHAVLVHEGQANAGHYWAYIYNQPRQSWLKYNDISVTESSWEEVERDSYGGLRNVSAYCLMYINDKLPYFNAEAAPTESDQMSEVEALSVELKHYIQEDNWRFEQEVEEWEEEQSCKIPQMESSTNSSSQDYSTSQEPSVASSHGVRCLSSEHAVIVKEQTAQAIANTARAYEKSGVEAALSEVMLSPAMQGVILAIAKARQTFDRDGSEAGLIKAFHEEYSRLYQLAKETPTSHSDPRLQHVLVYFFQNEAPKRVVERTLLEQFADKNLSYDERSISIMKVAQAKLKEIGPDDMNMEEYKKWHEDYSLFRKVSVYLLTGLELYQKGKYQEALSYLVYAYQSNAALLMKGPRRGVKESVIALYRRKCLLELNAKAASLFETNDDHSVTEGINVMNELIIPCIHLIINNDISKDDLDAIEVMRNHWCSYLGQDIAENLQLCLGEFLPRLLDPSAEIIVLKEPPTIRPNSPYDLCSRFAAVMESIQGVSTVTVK
Outline: as §1

Measured: log2 ratio of Biotin-Ahx-Ub-VS probe labelling

Chain of USP24 (Q9UPU5 whole entry): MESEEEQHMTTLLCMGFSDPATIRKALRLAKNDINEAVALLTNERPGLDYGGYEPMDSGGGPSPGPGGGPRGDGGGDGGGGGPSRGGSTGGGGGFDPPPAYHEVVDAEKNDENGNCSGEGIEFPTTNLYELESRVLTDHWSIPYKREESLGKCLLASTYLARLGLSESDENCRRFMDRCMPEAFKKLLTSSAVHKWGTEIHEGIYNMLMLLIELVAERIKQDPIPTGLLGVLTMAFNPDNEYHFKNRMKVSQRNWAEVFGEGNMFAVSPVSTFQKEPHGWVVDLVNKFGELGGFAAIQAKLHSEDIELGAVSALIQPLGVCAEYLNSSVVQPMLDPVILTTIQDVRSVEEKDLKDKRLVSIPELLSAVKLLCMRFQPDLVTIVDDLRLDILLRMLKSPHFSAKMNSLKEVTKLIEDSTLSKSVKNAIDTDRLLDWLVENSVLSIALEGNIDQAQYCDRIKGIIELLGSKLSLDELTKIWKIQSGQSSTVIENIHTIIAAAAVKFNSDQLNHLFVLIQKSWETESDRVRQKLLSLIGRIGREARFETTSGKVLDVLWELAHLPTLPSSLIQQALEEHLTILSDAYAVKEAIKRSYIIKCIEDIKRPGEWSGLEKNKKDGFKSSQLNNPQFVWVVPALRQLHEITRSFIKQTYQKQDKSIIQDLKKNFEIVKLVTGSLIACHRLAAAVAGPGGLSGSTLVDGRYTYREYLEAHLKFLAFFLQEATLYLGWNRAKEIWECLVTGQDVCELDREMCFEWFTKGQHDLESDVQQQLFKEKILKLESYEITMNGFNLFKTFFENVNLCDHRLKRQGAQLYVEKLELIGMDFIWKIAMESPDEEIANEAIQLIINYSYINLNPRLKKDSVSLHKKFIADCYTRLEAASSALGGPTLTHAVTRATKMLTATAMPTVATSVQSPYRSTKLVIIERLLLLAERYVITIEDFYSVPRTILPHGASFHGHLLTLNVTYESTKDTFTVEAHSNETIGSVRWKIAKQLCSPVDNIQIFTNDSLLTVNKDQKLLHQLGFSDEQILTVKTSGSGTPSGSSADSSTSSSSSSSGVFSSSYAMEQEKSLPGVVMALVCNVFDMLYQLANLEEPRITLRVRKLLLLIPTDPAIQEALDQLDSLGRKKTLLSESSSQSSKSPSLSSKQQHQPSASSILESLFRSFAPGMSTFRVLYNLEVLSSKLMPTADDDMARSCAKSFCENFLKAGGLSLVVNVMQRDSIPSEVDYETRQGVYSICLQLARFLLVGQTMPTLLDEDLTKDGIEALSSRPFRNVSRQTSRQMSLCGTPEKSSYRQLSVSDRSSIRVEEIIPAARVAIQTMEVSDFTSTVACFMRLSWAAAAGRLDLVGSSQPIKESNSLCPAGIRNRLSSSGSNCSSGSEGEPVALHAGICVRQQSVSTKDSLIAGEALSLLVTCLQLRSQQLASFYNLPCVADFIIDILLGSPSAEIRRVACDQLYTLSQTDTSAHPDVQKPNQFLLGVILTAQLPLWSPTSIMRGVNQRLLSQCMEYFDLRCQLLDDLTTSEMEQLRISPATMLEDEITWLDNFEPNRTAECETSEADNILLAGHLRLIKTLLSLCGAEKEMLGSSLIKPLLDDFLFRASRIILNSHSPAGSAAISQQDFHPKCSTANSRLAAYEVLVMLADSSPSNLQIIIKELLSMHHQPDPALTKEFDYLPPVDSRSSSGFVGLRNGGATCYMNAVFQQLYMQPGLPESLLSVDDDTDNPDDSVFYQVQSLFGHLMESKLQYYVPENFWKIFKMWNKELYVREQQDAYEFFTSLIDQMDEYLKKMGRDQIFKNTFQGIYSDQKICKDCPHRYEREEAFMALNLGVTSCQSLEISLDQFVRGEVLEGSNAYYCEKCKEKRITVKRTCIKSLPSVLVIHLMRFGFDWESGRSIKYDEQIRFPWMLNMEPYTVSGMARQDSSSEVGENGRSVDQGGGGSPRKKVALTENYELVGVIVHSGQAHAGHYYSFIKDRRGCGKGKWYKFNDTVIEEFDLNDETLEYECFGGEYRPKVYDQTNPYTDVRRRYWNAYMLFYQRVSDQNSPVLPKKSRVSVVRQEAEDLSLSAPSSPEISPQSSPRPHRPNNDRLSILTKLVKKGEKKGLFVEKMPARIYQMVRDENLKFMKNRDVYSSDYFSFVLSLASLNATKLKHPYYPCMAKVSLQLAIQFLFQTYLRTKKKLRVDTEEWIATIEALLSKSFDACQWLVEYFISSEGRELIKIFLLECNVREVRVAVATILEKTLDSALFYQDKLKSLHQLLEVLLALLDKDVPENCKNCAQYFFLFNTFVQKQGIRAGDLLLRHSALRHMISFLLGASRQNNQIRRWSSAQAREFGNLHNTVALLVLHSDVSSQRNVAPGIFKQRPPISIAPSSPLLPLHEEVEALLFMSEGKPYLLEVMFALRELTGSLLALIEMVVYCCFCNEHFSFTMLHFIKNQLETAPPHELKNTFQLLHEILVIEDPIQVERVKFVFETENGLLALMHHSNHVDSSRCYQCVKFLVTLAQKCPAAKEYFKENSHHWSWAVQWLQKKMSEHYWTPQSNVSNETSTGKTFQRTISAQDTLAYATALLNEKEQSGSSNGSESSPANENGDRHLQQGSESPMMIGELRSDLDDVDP

O=C(CCl)N1CCOC2(CCC2)C1
inactive: USP19 0.0251 | USP22 0.184 | USP24 -0.0132 | USP25 -0.216 | USP28 -0.0963
